The values below come from PubChem BioAssay (Tox21).

Test [1] is described as follows: qHTS assay to identify small molecule agonists of the TGF-beta/Smad signaling pathway - cell viability counter screen (AID 1346829). Further: top concentration of the series differs between compounds; nearly all actives have a fitted effect of over 45% in size. The essentials:
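Tox21 qHTS format: SBE-bla HEK 293T cells treated with DMSO-dissolved compounds for 5 hr; CellTiter-Glo luminescence after 30 min at room temperature.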

A short description of test [2]: qHTS assay to identify small molecule agonists of the TGF-beta/Smad signaling pathway (AID 1346859; active means well fitted activation curve with a large enough effect in the signal ratio in the repeat runs, not every such curve was filed as active; the % refers to the signal ratio; further: series mostly up to about 77 µM). The procedure, abridged:
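Stable Smad binding element-beta-lactamase HEK 293T cells; 5 hr compound exposure at 37 C under 5% CO2; 2 hr room-temperature substrate step; fluorescence excited at 405 nm, collected at 460 nm and 530 nm.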

In test [3] the target is Thyrotropin-releasing hormone receptor (Homo sapiens) (UniProt P34981). Description: qHTS assay to identify small molecule antagonists of the thyrotropin-releasing hormone receptor (TRHR) signaling pathway (AID 1346877; active means well fitted inhibition curve with a large enough effect in the repeat runs, not every such curve was filed as active; further: series mostly up to about 51 µM). The essentials:
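Overnight-plated (18 h, 37 °C) HEK293 cells expressing TRHR were dye-loaded 2 h, treated with compound, then stimulated with TRH at 1 nM final. Fluorescence intensity was captured every second for 3 min.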

Test [4] has the same target. Put plainly: qHTS assay to identify small molecule agonists of the thyrotropin-releasing hormone receptor (TRHR) signaling pathway (AID 1346891; calls by dose curve;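 further: HEK293 cells expressing TRHR with calcium dye readout; series mostly up to about 58 µM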). The procedure, abridged: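 In 1536-format, 1500 TRHR-Hek293 cells per well grew 18 h, took up calcium dye for 2 h at 37 °C, received compound, and were read kinetically; 15-point titrations, triplicates.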
Test [5] in a line: Human pregnane X receptor (PXR) small molecule agonists, qHTS cell viability counter screen (AID 1346977). Further: nearly all actives have a fitted effect of over 50% in size. The procedure, abridged:
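Readout is CellTiter-Fluor fluorescence from PXR-Luc HepG2 cells. Plated cells rested 5hr, then were treated with compounds for 24hr at 37C and 5% CO2, with reagent present during the last hour.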

Test [6] in a line: Caspase-3/7 induction in HepG2 cells by small molecules, qHTS assay (AID 1346978). Further: nearly all actives have a fitted effect of over 15% in size. The procedure, abridged:
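Caspase-3/7 induction was measured by Caspase-Glo 3/7 luminescence (30 min, room temperature) after a 17 hr compound exposure of wild-type HepG2 cells seeded at 2,000 per well and pre-incubated 5 hr.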

The nature of test [7]: Caspase-3/7 induction in CHO-K1 cells by small molecules, qHTS cell viability counter screen (AID 1346979). Further: nearly all actives have a fitted effect of over 35% in size. The essentials:
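To flag cytotoxic compounds, treated CHO-K1 wild-type cells were given CellTiter-Fluor at 16hr and read fluorescently after 1hr at 37C; the caspase-3/7 luminescence was measured in these same wells.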

Test [8] can be described thus: Caspase-3/7 induction in CHO-K1 cells by small molecules, qHTS assay (AID 1346980). Further: nearly all actives have a fitted effect of over 15% in size. The essentials: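 Luminescent Caspase-Glo 3/7 read (30min, room temperature) quantified apoptosis induction. Cells were wild-type CHO-K1, treated with compound for 17hr at 37 C and 5% CO2.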
A short description of test [9]: Caspase-3/7 induction in HepG2 cells by small molecules, qHTS cell viability counter screen (AID 1346981). Further: series mostly up to about 92 µM; nearly all actives have a fitted effect of over 30% in size. The essentials: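 Treatment of HepG2 cells with DMSO-delivered compounds ran 16 hr at 37 C following a 5-hr pre-incubation of 2,000 cells/well. CellTiter-Fluor fluorescence, read after 1 hr, served as the viability measure in a qHTS format.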
Test [10] has as its target Nuclear receptor subfamily 1 group I member 2 (Homo sapiens) (UniProt O75469). Put plainly: Human pregnane X receptor (PXR) small molecule agonists, qHTS assay (AID 1346982). Further: nearly all actives have a fitted effect of over 35% in size. The essentials:
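Stable HepG2 line reporting PXR-mediated CYP3A4 expression via luciferase. Treatment: 24 hr with compounds in DMSO at 37 C. Detection: ONE-Glo luminescence.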

Test [11] addresses Cytochrome P450 2D6 (Homo sapiens) (UniProt P10635). Description: Cytochrome P450 Family 2 Subfamily D Member 6 (CYP2D6) small molecule antagonists: luciferase reporter qHTS assay (AID 1671196). Further: series mostly up to about 120 µM; nearly all actives have a fitted effect of over 50% in size. The essentials: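 Chemicals tested for interference with CYP2D6 activity; proluciferin substrate, NADPH regeneration, 1 h at room temperature, luminescent detection.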
In test [12] the target is Cytochrome P450 2C19 (Homo sapiens) (UniProt P33261). Description: Cytochrome P450 Family 2 Subfamily C Member 19 (CYP2C19) small molecule antagonists: luciferase reporter qHTS assay (AID 1671197). Further: nearly all actives have a fitted effect of over 65% in size. Further: potency means the concentration at half of the fitted maximal effect. The essentials: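 Relative luminescence units recorded 20 min after the detection reagent stopped a 1 h, 37C CYP2C19 reaction on proluciferin substrate, which was started by NADPH regeneration following 10 min room-temperature compound preincubation; ketoconazole positive control.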
Sequence of Cytochrome P450 2C19 (Homo sapiens) (P33261 whole entry, looked up): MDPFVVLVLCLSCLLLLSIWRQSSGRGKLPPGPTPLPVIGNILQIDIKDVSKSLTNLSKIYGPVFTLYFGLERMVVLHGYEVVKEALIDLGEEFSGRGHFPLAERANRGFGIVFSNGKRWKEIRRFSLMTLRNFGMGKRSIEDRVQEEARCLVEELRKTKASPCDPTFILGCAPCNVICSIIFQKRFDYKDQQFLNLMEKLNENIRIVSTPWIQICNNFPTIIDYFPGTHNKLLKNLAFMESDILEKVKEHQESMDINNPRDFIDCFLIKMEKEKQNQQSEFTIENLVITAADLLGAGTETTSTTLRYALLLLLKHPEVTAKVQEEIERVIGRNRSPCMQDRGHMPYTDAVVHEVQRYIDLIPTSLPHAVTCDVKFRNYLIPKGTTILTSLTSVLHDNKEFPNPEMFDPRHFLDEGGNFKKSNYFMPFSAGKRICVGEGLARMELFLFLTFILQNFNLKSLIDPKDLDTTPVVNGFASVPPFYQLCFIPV

In test [13] the target is Cytochrome P450 2C9 (Homo sapiens) (UniProt P11712). Description: Cytochrome P450 Family 2 Subfamily C Member 9 (CYP2C9) small molecule antagonists: luciferase reporter qHTS assay (AID 1671198). Further: nearly all actives have a fitted effect of over 50% in size. Further: potency means the concentration at half of the fitted maximal effect. The procedure, abridged: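 Enzyme-substrate mix preincubated with compound 10 min at room temperature; reaction started with NADPH regeneration solution, 1 h 37C. Luminescent luciferin product read after 20 min detection reagent.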
Sequence of Cytochrome P450 2C9 (Homo sapiens) (P11712 whole entry, looked up): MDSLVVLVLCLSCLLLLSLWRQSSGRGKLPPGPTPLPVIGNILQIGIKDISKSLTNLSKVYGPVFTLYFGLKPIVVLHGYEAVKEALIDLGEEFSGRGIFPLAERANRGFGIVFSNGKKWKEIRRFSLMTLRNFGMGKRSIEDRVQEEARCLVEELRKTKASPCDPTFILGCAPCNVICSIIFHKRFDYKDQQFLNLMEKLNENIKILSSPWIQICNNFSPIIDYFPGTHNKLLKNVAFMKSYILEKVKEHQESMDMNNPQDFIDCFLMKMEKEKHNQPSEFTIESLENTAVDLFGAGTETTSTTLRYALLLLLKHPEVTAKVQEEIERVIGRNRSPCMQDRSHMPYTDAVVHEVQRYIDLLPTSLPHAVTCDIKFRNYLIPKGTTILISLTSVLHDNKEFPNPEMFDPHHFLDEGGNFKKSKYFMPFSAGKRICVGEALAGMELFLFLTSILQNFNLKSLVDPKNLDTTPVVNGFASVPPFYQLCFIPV

The target in test [14] is Voltage-gated inwardly rectifying potassium channel KCNH2 (Homo sapiens) (UniProt Q12809). Put plainly: Human Ether-a-go-go-Related Gene (hERG) channel small molecule antagonists: fluorescence cell-based qHTS assay (AID 1671200).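 Further: hERG-expressing U2OS cells given a thallium stimulus after FluxOR II dye loading; series mostly up to about 77 µM; nearly all actives have a fitted effect of over 50% in size.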 The essentials: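 Measured: Tl+ flux via fluorescence (480/540 nm) in hERG-expressing U2OS cells after 1 h dye loading at room temperature.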
Sequence of Voltage-gated inwardly rectifying potassium channel KCNH2 (Homo sapiens) (Q12809 whole entry, looked up): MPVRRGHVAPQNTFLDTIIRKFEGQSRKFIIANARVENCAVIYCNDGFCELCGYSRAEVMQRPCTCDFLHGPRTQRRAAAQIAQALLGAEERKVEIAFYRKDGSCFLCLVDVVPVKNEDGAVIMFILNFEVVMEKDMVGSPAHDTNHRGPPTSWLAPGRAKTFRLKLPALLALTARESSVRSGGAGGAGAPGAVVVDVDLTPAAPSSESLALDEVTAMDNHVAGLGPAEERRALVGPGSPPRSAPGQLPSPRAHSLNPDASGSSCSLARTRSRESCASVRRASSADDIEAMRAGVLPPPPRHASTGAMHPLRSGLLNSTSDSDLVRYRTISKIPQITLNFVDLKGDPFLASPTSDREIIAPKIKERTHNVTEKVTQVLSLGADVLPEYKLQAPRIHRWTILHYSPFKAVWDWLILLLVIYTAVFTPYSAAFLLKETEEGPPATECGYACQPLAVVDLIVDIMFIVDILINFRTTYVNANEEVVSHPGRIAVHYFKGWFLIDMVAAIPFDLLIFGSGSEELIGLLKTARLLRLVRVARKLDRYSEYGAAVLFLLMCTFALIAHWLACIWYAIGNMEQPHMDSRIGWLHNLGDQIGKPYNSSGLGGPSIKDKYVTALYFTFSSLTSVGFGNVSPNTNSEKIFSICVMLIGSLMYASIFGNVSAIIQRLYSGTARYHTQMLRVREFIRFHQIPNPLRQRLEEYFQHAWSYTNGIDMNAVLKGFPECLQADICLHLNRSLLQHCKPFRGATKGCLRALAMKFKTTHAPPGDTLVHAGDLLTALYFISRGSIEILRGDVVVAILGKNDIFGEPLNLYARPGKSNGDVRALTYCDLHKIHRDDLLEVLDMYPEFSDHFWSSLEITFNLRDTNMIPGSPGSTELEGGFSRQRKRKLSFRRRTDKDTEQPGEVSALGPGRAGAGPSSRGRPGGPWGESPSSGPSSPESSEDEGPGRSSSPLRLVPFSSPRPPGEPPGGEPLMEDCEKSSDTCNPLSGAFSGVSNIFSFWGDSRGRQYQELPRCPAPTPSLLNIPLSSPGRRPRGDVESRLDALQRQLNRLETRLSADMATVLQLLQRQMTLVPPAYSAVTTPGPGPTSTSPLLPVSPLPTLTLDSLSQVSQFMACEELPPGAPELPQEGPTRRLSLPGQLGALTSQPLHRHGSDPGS

The target in test [15] is Cytochrome P450 3A4 (Homo sapiens) (UniProt P08684). Description: Cytochrome P450 Family 3 Subfamily A Member 4 (CYP3A4) small molecule antagonists: luciferase reporter qHTS assay (AID 1671201). The essentials:
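Setup: enzyme-substrate mix, compound pin transfer, 10 min RT. Reaction: NADPH regeneration solution, 1 h RT. Readout: detection reagent stops turnover, luminescence measured after 20 min, expressed in relative luminescence units.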

Test [16] deals with Cytochrome P450 1A2 (Homo sapiens) (UniProt P05177). Put plainly: Cytochrome P450 Family 1 Subfamily A Member 2 (CYP1A2) small molecule antagonists: luciferase reporter qHTS assay (AID 1671199). The procedure, abridged:
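Read-out is luminescence from luciferin detection reagent (20 min) proportional to CYP1A2 activity; compounds in DMSO preincubated 10 min with enzyme and proluciferin substrate, then NADPH regeneration solution, 1 h, room temperature.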

Test [17] has as its target Nuclear receptor subfamily 1 group I member 2 (Rattus norvegicus) (UniProt Q9R1A7). Description: Rat pregnane X receptor (rPXR) activation by small molecules, qHTS assay (AID 1346983). Further: nearly all actives have a fitted effect of over 20% in size. The note with it: rPXR luciferase reporter cells, One-Glo luminescence, 24 h; max activation: stronger effect = higher value. The essentials: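 Luminescent readout (One-Glo luciferase, 30 min room temperature) followed 24 hr compound treatment at 37 C of rPXR cells plated 2,000 per well and preincubated 5hr; qHTS format with compounds delivered in DMSO.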

The target in test [18] is Nuclear receptor subfamily 1 group I member 2 (Homo sapiens) (UniProt O75469). Put plainly: CYP3A4 induction through human pregnane X receptor (PXR) by small molecules, qHTS assay (AID 1346984). Further: nearly all actives have a fitted effect of over 40% in size. The procedure, abridged:
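After 24 h at 37C with compound, DPX-2 cells (HepG2, co-transfected PXR response element and CYP3A4 promoter-luciferase) got 3uM final P450-Glo Luciferin-IPA for 3 h; One-Glo luminescence followed.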

Test [19] shares this target. Description: Human pregnane X receptor (PXR) activation by small molecules, qHTS assay (AID 1346985). Further: nearly all actives have a fitted effect of over 40% in size. The essentials: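 DPX-2 cells (HepG2 co-transfected with a PXR response element and a CYP3A4-promoter luciferase construct) were seeded at 2,000 per well, rested 5 hr at 37C, then exposed to DMSO-dissolved compounds for 24 hr. Activation was read as luciferase luminescence.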

Unmarked numbers belong to inactive results. Records with an inconclusive call do not appear. Calls of active or inactive are those of the source. Unless noted, the call rests on the fitted dose curve; in most records, active means well fitted curve in the direction sought with a large enough effect in the repeat runs; inconclusive means weak or mixed curves; inactive means no such curve, though single readings can be large; an effect the other way counts as inactive or inconclusive.
On the % scale 0 is the no-effect control and ±100 the full control effect.

Sequence of Cytochrome P450 1A2 (Homo sapiens) (P05177 whole entry, looked up): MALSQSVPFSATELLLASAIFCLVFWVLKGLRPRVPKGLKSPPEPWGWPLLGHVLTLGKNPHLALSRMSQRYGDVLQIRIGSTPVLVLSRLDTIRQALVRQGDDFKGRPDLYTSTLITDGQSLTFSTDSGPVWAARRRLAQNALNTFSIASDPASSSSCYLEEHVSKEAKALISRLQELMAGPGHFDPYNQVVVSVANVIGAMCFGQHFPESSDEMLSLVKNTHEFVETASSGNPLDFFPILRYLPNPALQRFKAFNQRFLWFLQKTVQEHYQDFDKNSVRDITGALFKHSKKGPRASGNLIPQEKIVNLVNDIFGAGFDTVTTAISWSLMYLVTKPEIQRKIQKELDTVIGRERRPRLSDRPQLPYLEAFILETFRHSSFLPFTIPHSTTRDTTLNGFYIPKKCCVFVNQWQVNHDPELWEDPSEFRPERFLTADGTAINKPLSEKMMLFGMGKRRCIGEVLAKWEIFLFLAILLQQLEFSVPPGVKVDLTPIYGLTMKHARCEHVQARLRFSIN
Sequence of Cytochrome P450 2D6 (Homo sapiens) (P10635 whole entry, looked up): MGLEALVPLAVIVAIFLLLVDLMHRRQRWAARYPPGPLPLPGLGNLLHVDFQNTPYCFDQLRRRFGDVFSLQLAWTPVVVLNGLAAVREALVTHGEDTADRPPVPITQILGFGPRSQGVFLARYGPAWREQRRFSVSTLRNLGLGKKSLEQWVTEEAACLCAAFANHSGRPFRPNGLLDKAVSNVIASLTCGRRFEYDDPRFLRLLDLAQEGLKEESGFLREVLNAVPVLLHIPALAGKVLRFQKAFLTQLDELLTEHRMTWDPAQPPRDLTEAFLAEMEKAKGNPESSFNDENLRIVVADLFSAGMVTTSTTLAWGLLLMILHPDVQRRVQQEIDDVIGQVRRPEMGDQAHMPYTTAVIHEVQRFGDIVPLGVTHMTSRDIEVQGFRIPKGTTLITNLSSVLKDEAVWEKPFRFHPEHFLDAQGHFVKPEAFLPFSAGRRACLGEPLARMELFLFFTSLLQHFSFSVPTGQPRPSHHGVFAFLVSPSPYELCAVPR
Sequence of Cytochrome P450 3A4 (Homo sapiens) (P08684 whole entry, looked up): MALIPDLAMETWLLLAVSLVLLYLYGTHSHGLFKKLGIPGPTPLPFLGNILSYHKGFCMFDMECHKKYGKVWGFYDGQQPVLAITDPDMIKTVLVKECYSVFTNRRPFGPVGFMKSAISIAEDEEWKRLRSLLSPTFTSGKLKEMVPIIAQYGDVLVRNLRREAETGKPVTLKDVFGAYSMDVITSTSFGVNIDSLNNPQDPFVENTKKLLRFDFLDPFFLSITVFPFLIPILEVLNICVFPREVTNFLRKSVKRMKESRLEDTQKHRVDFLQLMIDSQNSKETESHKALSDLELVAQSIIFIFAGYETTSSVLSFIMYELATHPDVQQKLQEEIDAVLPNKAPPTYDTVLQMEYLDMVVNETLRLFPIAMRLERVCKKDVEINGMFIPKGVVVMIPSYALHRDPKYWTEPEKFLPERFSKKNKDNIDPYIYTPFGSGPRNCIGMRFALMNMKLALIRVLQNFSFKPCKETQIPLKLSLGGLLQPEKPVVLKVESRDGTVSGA
Sequence of Nuclear receptor subfamily 1 group I member 2 (Homo sapiens) (O75469 whole entry, looked up): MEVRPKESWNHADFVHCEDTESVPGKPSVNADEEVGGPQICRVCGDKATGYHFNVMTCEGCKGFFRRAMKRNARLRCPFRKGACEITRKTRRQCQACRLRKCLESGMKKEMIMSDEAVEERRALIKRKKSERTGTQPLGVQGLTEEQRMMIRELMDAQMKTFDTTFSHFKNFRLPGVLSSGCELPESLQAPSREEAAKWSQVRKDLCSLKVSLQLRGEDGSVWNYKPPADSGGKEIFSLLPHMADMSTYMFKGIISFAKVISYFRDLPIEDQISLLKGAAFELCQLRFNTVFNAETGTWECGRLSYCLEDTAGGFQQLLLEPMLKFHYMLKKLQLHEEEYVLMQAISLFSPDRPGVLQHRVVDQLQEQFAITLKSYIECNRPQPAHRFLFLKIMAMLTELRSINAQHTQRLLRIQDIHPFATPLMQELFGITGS
Sequence of Thyrotropin-releasing hormone receptor (Homo sapiens) (P34981 whole entry, looked up): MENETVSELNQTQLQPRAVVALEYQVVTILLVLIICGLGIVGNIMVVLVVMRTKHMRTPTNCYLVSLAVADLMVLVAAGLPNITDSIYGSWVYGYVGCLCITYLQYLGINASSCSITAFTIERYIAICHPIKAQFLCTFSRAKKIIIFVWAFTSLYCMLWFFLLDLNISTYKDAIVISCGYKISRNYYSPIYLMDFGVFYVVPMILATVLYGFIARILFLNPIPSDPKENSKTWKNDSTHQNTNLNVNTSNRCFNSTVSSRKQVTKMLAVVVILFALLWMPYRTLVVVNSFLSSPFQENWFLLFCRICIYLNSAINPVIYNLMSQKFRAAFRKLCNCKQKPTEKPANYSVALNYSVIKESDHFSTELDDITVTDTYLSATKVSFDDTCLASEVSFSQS
Sequence of Nuclear receptor subfamily 1 group I member 2 (Rattus norvegicus) (Q9R1A7 whole entry, looked up): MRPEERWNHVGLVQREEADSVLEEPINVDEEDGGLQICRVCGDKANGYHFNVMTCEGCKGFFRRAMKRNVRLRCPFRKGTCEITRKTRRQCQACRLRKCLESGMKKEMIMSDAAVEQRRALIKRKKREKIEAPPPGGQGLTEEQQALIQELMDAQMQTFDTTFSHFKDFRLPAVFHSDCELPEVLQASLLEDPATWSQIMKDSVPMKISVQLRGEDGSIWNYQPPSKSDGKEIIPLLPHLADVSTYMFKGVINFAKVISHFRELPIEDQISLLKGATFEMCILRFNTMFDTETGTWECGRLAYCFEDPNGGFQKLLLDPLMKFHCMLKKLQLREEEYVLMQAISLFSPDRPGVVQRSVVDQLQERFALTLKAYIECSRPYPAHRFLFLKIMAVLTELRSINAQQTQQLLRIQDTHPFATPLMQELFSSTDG

Turning to `NC(=O)NNC(N)=O`, the call in [1], in test [2], in test [3], in test [4], in test [6] and in test [8] was inactive. The Potency result in [5], in test [7], in [9], in [10], in [11] and in test [12] was “inactive” in each case. Moreover, the Potency result in test [14] and in [15] was “inactive” each time. Further, the Potency in test [13] is 79.6 µM (active).
Consider `CCCCCCCCCCCCOC(C)=O`, for which the call in test [1], in test [2], in test [3], in test [4], in [6] and in test [8] was inactive. Besides, the Potency result in test [5], in test [7], in test [9], in test [10], in test [11] and in test [12] was “inactive” throughout. Besides, the Potency entry in test [13], in test [16], in test [14] and in test [15] was “inactive” throughout.
As to `O=C(O)CCNC(=O)c1ccccc1`, the result in test [1], in test [2], in test [3], in [4], in test [6] and in [8] was inactive. Also, the Potency result in test [5], in test [7], in test [9], in test [10], in [11] and in [12] was “inactive” throughout. Moreover, the Potency result in [13], in test [16] and in [14] was “inactive” each time.
For `Cn1c(=O)c2c(ncn2CC2OCCO2)n(C)c1=O`, the compound was classed as inactive in [1], in test [2], in test [3], in [4], in [6] and in test [8]. In addition, the compound was called inactive in [18]. In addition, the Potency entry in [5], in test [7], in [9], in test [10], in test [19] and in test [11] was “inactive” in each case. Also, the Potency result in [14] and in test [15] was “inactive” throughout. Also, in test [17], the max activation was 6.17%.
As for `CCCCCCCCCCCCC1CO1` (stereo not drawn), the compound was called inactive in test [1], in test [2], in test [3], in test [4], in test [6] and in test [8]. In addition, the Potency entry in test [5], in test [7], in test [9], in [10], in [11] and in test [12] was “inactive” each time. The Potency entry in test [16] and in test [14] was “inactive” each time.
Consider `COc1ccc(/C=N/NC(=O)c2ccncc2)cc1OC`, for which the call in test [1], in [2], in test [3], in [4], in [6] and in test [8] was inactive. Besides, the compound was classed as inactive in [18]. The Potency entry in test [5], in [7], in test [9], in test [10], in test [19] and in test [14] was “inactive” each time. The max activation in [17] is -2.5%. Besides, the Potency was 34.7 µM (active) in test [12] and 17.4 µM (active) in test [13].
As to `C[C@H](CCC(=O)NCC(=O)O)[C@H]1CC[C@H]2[C@@H]3[C@H](O)C[C@@H]4C[C@H](O)CC[C@]4(C)[C@H]3C[C@H](O)[C@]12C`, the compound was called inactive in test [1], in [2], in [3], in [4], in test [6] and in test [8]. The Potency entry in test [5], in test [7], in test [9], in test [10], in test [11] and in [12] was “inactive” throughout. Moreover, the Potency result in test [16], in test [14] and in test [15] was “inactive” each time.
Take `CNCc1ccccc1`: the call in test [1], in test [2], in test [3], in test [4], in test [6] and in test [8] was inactive. Further, the call in test [18] was inactive. Moreover, the Potency result in test [5], in test [7], in [9], in [10], in [19] and in test [11] was “inactive” throughout. The Potency entry in test [16] and in test [14] was “inactive” throughout. The max activation in [17] was -0.758%.
